Source: ChEMBL document CHEMBL4513216, “Probing the Open Global Health Chemical Diversity Library for Multistage-Active Starting Points for Next-Generation Antimalarials” (ACS Infect Dis, 2020)
Among all 65,000 compounds or so, about 2,100 (3.2%) showed an effect of 50% or more. The median lay at about -52%. What follows is part of a selection rich in strong results, with near analogues and random picks from the rest.

Each compound was assayed on Plasmodium falciparum (assay: Screen against P. falciparum Asexual Blood Stage (ABS), at 5uM). Conditions: tested at 5 uM.
Assay type: functional, Dd2

**Q.** How did the INHIBITION turn out when `CC1=Nc2c(c(=O)[nH]n2C(C)C)C(c2ccc3nccnc3c2)S1` (centres undefined) was run?
**A.** Its INHIBITION is -82.6%.

**Q.** `COCCNC(=O)[C@H]1C[C@@H]2CCN(Cc3nccs3)C[C@H]2O1` was tested. Which INHIBITION did it give?
**A.** The INHIBITION was -127%.

**Q.** With `c1nc2c(c(N3CCOCC3)n1)CCNCC2` as the compound, how does the INHIBITION read?
**A.** Its INHIBITION is -98%.

**Q.** With `CCN(CCS(=O)(=O)c1ccc(Cl)cc1)Cc1ccc(OC)c(OC)c1` as the compound, how does the INHIBITION read?
**A.** Its INHIBITION is -18.6%.

**Q.** For `CCC(CC)C(=O)N1CCC2(CC1)c1ccccc1[C@@H](OC)[C@@H]2O`, which INHIBITION is on record?
**A.** The INHIBITION was -1.77%.

**Q.** For `Cc1ccc(N2CCCC(NCc3nc(C)c(C)o3)C2)nn1` (centres undefined), which INHIBITION is on record?
**A.** Its INHIBITION is -26.7%.

**Q.** `CN1CCCC1CNC(=O)CCOc1ccc(Br)cc1` (centres undefined) was tested. Which INHIBITION did it give?
**A.** Its INHIBITION is 62.6%.

**Q.** With `c1ccc(CN2CCC3(CC2)CCN(c2ccccn2)C3)nc1` as the compound, how does the INHIBITION read?
**A.** The INHIBITION was 3.14%.

**Q.** For `CCN1CCn2c(C)cnc2C12CCN(C(=O)CC(C)C)CC2`, which INHIBITION is on record?
**A.** The INHIBITION was -55.6%.

**Q.** `Cc1cccc(C2CCCN2Cc2nc(N)nc(N(C)C)n2)c1C` (centres undefined) was tested. Which INHIBITION did it give?
**A.** The INHIBITION was -12.4%.

**Q.** `CN(C)CC1CSCCCN1S(=O)(=O)c1ccc(C(F)(F)F)cc1` (centres undefined) was tested. Which INHIBITION did it give?
**A.** The INHIBITION was 60.7%.

**Q.** For `CC1=C[C@@H](CN2CCN(C)CC2)[C@H](C(C)C)C[C@H]1Cc1nnc(C)o1`, which INHIBITION is on record?
**A.** Its INHIBITION is 16.4%.

**Q.** `Cc1nn(C)c(N(C)C)c1CNC1CCc2c(F)cccc21` (centres undefined) was tested. Which INHIBITION did it give?
**A.** Its INHIBITION is -24.9%.

**Q.** Which INHIBITION does the source give for `CN(C)CCN1CCCC12CCCN(Cc1ccco1)C2` (centres undefined) here?
**A.** The INHIBITION was -71.8%.

**Q.** Which INHIBITION does the source give for `CCc1nc(NCCCn2cccn2)c2c(n1)c(C)nn2CC` here?
**A.** Its INHIBITION is -75.8%.

**Q.** For `Cc1nn(C)c(C)c1C1CCCN1Cc1nc(C)c2ccccc2n1` (centres undefined), which INHIBITION is on record?
**A.** The INHIBITION was -19.2%.

**Q.** For `COc1cccc(Cl)c1-c1cc(CN)ccc1F`, which INHIBITION is on record?
**A.** The INHIBITION was 65.3%.

**Q.** How did the INHIBITION turn out when `c1cnc(N2CC3(CCN(C4CCOCC4)CC3)c3ccccc32)nc1` was run?
**A.** The INHIBITION was 64%.

**Q.** How did the INHIBITION turn out when `Cc1cc(C2CCCN(CCC(=O)N3CCc4ccccc43)C2)n[nH]1` (centres undefined) was run?
**A.** Its INHIBITION is 62.9%.

**Q.** Which INHIBITION does the source give for `COCC1CN(Cc2ccccn2)Cc2nn(C)cc21` (centres undefined) here?
**A.** The INHIBITION was -9.17%.

**Q.** For `O=C1CO[C@@H]2CN(S(=O)(=O)c3ccc(F)cc3)C[C@H]2N1`, which INHIBITION is on record?
**A.** Its INHIBITION is -28.2%.

**Q.** For `COCCN1C[C@H]2[C@@H](C1)N(Cc1ccc(C)o1)CC[C@H]2OC`, which INHIBITION is on record?
**A.** The INHIBITION was -41.6%.

**Q.** With `c1cc(NCc2ccncc2)nc(C2CCCNC2)c1` (centres undefined) as the compound, how does the INHIBITION read?
**A.** Its INHIBITION is -2.22%.

**Q.** For `CNCC(=O)N1CCC(c2ccnc(Nc3ccc(C)cn3)n2)C1` (centres undefined), which INHIBITION is on record?
**A.** Its INHIBITION is -163%.

**Q.** For `COc1cccc(CNCc2c(C(C)C)nn(C)c2N(C)C)c1OC`, which INHIBITION is on record?
**A.** Its INHIBITION is 33.3%.

**Q.** With `COc1cc(CNCc2ccnc(N3CCCC3)c2)cc(OC)c1` as the compound, how does the INHIBITION read?
**A.** Its INHIBITION is 61.5%.

**Q.** Which INHIBITION does the source give for `CN(Cc1cccc(C(N)=O)c1)c1ncc(C#N)cc1Cl` here?
**A.** Its INHIBITION is -76.1%.

**Q.** `CN(Cc1cccnc1N)Cc1cccc2ncccc12` was tested. Which INHIBITION did it give?
**A.** Its INHIBITION is 15.1%.

**Q.** `Clc1ccc(CN2CCCCC2Cn2cncn2)c2ncccc12` (centres undefined) was tested. Which INHIBITION did it give?
**A.** Its INHIBITION is 17.8%.
